Laboratory results published in the supplement of paper PMC10849652.
The full data set covers some 7,900 targets. This sample favours those with a hit. About 0.6% of all pairs of compound and target were hits. Values without a mark were called inactive.

How the values were obtained:
Test in all cases: log2 fold change, soluble protein after heating vs DMSO (PISA); higher = thermal stabilisation; K562 cells, 10 uM, 30 min; active = over 0.2 and 3.5 SD of the protein, either way, in both replicates (recomputed)
[1] = compound: CS(=O)(=O)c1ccc(-c2cnc(N)c(C(=O)Nc3ccccc3)n2)cc1
Procedure, shortened: (§1)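 Aliquots of K562 cells (2×10^6 cells/mL) treated with 10 μM compound for 30 min were heated for 3 min over 48°C-58°C. After pooling and extraction in PBS with 0.5% NP-40 at 4°C, soluble protein from a 21,000xg, 90 min spin was quantified by TMTpro 16plex LC-MS/MS with channel sums equalised. Thermal stability is expressed against control samples, from duplicates, as a log2 fold change.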

crizotinib = compound: C[C@@H](Oc1cc(-c2cnn(C3CCNCC3)c2)cnc1N)c1c(Cl)ccc(F)c1Cl [crizotinib]
Procedure, shortened: as §1

[2] = compound: C[C@@H]1COCCN1C2=NC(=NC(=C2)C3(CC3)S(=O)(=O)C)C4=C5C=CNC5=CC=C4
Procedure, shortened: as §1

[3] = compound: C[C@H](C1=CC=C(C=C1)C(=O)NC2=C3C=CNC3=NC=C2)N
Procedure, shortened: as §1

duvelisib = compound: C[C@H](Nc1ncnc2nc[nH]c12)c1cc2cccc(Cl)c2c(=O)n1-c1ccccc1 [duvelisib]
Procedure, shortened: as §1

gandotinib = compound: Cc1cc(Nc2cc(CN3CCOCC3)c3nc(C)c(Cc4ccc(Cl)cc4F)n3n2)n[nH]1 [gandotinib]
Procedure, shortened: as §1

tozasertib = compound: Cc1cc(Nc2cc(N3CCN(C)CC3)nc(Sc3ccc(NC(=O)C4CC4)cc3)n2)n[nH]1 [tozasertib]
Procedure, shortened: as §1

[4] = compound: Cc1cc(SCc2sc(-c3ccc(C(F)(F)F)cc3)nc2C)ccc1OCC(=O)O
Procedure, shortened: as §1

doramapimod = compound: Cc1ccc(-n2nc(C(C)(C)C)cc2NC(=O)Nc2ccc(OCCN3CCOCC3)c3ccccc23)cc1 [doramapimod]
Procedure, shortened: as §1

ispinesib = compound: Cc1ccc(C(=O)N(CCCN)[C@@H](c2nc3cc(Cl)ccc3c(=O)n2Cc2ccccc2)C(C)C)cc1 [ispinesib]
Procedure, shortened: as §1

UniProt Q96G25, sequence (Q96G25 whole entry, looked up): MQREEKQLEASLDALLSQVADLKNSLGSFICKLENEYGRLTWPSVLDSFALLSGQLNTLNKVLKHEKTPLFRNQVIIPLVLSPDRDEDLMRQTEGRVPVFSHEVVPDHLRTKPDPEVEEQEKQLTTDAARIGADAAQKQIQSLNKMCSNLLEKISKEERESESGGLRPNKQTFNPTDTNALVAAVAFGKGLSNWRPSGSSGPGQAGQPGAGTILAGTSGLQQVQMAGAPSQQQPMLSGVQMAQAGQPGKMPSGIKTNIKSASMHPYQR
UniProt Q9Y2E5, sequence (Q9Y2E5 whole entry, looked up): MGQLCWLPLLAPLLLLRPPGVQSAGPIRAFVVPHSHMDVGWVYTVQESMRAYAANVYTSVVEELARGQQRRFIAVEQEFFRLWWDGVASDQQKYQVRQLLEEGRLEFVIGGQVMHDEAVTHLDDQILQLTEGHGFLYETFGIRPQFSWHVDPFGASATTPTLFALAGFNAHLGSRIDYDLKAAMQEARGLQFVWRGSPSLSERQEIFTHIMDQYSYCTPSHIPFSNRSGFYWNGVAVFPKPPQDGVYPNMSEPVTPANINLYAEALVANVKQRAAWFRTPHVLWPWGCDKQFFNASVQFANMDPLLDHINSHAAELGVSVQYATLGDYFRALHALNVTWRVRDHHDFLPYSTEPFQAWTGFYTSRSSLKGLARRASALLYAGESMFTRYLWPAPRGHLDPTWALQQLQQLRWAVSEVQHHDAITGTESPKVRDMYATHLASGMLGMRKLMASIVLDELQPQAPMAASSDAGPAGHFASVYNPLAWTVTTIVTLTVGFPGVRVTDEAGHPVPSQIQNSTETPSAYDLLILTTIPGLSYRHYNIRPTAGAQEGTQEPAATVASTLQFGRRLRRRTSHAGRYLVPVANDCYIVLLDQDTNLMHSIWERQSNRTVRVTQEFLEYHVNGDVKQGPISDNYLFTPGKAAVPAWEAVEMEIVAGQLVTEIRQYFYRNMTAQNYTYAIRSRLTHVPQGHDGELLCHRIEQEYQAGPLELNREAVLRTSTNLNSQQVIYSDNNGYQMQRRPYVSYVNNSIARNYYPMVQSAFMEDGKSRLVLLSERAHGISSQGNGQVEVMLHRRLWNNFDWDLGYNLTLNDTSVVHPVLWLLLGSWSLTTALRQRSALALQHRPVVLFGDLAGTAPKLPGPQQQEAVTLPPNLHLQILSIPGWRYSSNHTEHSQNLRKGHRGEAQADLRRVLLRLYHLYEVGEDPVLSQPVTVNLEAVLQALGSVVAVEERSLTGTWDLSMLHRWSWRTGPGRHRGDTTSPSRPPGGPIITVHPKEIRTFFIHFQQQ
UniProt Q86WA8, sequence (Q86WA8 whole entry, looked up): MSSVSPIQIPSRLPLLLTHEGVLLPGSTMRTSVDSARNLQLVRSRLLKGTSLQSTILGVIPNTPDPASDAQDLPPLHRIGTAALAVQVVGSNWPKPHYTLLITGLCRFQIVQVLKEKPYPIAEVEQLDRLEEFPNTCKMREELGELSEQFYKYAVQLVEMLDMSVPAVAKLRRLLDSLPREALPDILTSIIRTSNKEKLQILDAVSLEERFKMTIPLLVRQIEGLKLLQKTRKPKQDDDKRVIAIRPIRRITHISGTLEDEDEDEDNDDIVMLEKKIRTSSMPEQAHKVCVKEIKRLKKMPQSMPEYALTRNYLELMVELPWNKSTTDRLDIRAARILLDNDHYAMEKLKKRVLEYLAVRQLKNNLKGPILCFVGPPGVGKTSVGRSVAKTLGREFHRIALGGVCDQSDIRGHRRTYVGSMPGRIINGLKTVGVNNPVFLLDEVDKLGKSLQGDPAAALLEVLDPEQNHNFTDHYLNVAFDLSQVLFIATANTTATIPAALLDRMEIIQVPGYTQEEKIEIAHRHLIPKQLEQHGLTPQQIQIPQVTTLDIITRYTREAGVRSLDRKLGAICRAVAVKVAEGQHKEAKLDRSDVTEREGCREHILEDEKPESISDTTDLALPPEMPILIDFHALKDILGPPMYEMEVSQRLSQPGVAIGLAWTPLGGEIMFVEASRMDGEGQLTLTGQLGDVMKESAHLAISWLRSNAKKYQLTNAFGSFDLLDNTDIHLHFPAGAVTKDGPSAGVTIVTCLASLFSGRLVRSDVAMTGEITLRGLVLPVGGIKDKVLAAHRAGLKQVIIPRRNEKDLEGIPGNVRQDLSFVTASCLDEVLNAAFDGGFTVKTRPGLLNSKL
UniProt Q96QZ7, sequence (Q96QZ7 whole entry, looked up): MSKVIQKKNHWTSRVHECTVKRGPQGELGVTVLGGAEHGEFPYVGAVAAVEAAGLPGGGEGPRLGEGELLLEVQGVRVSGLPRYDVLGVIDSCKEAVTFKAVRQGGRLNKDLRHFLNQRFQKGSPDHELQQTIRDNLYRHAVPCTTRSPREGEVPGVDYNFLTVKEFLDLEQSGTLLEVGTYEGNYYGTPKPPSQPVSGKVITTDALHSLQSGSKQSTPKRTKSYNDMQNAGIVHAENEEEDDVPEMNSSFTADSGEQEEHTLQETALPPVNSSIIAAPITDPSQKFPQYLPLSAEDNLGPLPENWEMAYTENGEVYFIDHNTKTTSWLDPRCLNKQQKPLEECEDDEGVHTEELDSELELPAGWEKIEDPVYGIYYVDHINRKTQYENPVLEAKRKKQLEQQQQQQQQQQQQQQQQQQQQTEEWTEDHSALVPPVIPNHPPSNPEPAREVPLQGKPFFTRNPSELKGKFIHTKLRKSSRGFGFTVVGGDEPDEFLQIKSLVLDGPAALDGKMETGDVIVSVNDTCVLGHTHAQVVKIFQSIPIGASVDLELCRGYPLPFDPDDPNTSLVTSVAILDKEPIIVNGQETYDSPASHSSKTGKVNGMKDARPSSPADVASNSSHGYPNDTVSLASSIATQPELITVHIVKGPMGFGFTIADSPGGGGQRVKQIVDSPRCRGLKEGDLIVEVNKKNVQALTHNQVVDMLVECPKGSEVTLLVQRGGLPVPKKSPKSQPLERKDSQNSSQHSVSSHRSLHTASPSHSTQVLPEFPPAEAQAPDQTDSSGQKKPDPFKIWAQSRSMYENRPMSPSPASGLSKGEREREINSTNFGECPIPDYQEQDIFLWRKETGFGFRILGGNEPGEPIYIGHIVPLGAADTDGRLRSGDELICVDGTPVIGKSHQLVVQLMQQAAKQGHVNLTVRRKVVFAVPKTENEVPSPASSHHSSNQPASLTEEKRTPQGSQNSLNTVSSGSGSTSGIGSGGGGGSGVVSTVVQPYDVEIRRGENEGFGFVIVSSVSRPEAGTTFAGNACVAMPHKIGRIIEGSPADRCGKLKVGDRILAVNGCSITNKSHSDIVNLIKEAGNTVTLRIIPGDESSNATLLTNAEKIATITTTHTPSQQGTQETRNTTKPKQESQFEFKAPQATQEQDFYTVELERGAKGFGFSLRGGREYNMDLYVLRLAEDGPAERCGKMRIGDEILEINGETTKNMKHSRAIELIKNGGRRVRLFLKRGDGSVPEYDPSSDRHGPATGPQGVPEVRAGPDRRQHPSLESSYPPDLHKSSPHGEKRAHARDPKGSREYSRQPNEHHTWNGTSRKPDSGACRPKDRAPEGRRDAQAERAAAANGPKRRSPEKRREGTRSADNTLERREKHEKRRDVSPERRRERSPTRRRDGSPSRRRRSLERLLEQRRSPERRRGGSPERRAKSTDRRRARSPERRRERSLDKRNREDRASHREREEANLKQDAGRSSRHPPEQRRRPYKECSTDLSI
UniProt Q6UWB1, sequence (Q6UWB1 whole entry, looked up): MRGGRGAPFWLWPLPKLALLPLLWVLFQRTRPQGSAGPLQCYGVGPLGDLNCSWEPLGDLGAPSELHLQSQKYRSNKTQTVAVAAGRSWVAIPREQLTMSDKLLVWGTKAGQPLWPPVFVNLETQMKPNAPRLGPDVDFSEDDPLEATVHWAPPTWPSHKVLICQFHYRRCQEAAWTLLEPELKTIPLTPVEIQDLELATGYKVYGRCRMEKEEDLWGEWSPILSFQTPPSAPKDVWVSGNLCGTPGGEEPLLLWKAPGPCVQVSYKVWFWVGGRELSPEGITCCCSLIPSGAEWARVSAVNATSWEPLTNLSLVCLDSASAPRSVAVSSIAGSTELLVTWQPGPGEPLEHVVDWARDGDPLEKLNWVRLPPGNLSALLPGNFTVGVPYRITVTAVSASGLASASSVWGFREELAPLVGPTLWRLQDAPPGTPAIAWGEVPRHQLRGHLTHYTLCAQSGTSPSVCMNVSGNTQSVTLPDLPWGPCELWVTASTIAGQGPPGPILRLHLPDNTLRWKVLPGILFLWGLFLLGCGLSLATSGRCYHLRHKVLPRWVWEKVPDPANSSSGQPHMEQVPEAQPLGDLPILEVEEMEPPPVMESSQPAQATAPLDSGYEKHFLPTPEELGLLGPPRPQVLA
UniProt O94889, sequence (O94889 whole entry, looked up): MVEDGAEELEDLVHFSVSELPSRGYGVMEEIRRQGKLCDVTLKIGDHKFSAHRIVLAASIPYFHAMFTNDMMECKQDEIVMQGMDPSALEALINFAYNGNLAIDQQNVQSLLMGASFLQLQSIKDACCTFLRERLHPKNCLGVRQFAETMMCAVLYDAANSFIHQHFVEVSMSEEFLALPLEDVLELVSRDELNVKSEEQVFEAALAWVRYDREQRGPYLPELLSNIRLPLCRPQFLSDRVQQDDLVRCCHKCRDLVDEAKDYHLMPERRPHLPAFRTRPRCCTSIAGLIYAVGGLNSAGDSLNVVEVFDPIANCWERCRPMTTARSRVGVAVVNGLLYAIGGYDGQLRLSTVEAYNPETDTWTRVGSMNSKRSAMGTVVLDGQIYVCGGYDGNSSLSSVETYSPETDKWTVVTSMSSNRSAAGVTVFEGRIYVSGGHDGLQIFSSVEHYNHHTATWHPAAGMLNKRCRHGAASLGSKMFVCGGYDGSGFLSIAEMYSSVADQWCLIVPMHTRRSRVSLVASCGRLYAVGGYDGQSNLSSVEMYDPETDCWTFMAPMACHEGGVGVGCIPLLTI
UniProt Q15528, sequence (Q15528 whole entry, looked up): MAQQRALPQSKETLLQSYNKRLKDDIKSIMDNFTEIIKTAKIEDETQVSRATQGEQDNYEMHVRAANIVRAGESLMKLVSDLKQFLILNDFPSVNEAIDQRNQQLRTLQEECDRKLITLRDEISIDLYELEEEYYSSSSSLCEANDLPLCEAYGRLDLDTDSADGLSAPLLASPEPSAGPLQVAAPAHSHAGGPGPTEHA

| Target | log2 fold change [1] | log2 fold change (crizotinib) | log2 fold change [2] | log2 fold change [3] | log2 fold change (duvelisib) | log2 fold change (gandotinib) | log2 fold change (tozasertib) | log2 fold change [4] | log2 fold change (doramapimod) | log2 fold change (ispinesib) |
| --- | --- | --- | --- | --- | --- | --- | --- | --- | --- | --- |
| IGFBP2 (UniProt P18065) | -0.205 | -0.297 | -0.051 | -0.189 | 0.173 | -0.475 | -0.083 | 0.026 | -0.305 | -0.482 |
| IPO7 (UniProt O95373) | -0.011 | -0.138 | 0.042 | -0.07 | 0.029 | -0.185 | 0.102 | 0.073 | -0.054 | -0.077 |
| MAPRE3 (UniProt Q9UPY8) | -0.011 | 0.004 | 0.092 | -0.085 | 0.02 | -0.098 | 0.037 | 0.006 | -0.042 | 0.02 |
| KDM5D isoform 3 (UniProt Q9BY66) | -0.004 | 0.038 | -0.005 | -0.054 | 0.057 | -0.051 | 0.212 | 0.125 | 0.108 | 0 |
| MIF (UniProt P14174) | -0.027 | 0.025 | 0.111 | -0.048 | 0.197 | 0.079 | -0.019 | -0.025 | -0.019 | 0.055 |
| MAGI1 (UniProt Q96QZ7) | -0.006 | -0.003 | -0.053 | 0.032 | -0.013 | 0.003 | -0.03 | 0.046 | 0.024 | -0.042 |
| MARCKS (UniProt P29966) | 0.022 | 0.198 | -0.042 | -0.191 | 0.006 | 0.234 | -0.068 | 0.025 | 0 | -0.031 |
| IP6K1 (UniProt Q92551) | 0.129 | – | -0.072 | 0.295 | 0.065 | -0.145 | -0.027 | 0.23 | – | -0.437 |
| MAP4K4 isoform 3 (UniProt O95819) | -0.058 | – | 0.002 | -0.055 | 0.091 | 0.311 | -0.169 | 0.017 | -0.156 | -0.05 |
| MAPK14 (UniProt Q16539) | 0.023 | -0.062 | – | 0.018 | -0.129 | -0.099 | -0.066 | 0.015 | – | -0.069 |
| MED25 isoform 3 (UniProt Q71SY5) | 0.061 | 0.021 | – | 0 | 0.061 | 0.19 | 0.136 | 0.162 | 0.085 | -0.018 |
| KCNK5 (UniProt O95279) | 0.087 | -0.164 | 0.339 | -0.013 | 0.213 | -0.03 | – | 0.242 | -0.165 | – |
| MAML1 (UniProt Q92585) | -0.022 | 0.074 | 0.053 | -0.056 | – | – | – | – | -0.038 | -0.006 |
| LUM (UniProt P51884) | -0.011 | 0.352 | -0.146 | 0.217 | 0.021 | – | -0.182 | -0.135 | 0.168 | -0.007 |
| IL27RA (UniProt Q6UWB1) | -0.031 | 0.029 | 0.539 (active) | -0.121 | 0.244 | – | -0.039 | -0.109 | 0.211 | 0.043 |
| IMMP1L (UniProt Q96LU5) | 0.024 | 0.121 | 0.045 | -0.05 | 0.088 | – | -0.058 | 0.012 | 0.015 | -0.063 |
| IRAK4 (UniProt Q9NWZ3) | 0.034 | -0.025 | 0.003 | 0.046 | -0.01 | -0.107 | 0.061 | 0.104 | -0.047 | -0.05 |
| MAPK14 isoform 2 (UniProt Q16539) | 0.087 | -0.062 | -0.018 | -0.013 | -0.072 | -0.022 | 0.031 | 0.017 | – | -0.038 |
| MCM10 (UniProt Q7L590) | -0.171 | -0.015 | -0.102 | – | – | 0.092 | 0.144 | – | -0.01 | – |
| MAPK12 (UniProt P53778) | -0.005 | – | 0.105 | -0.106 | -0.005 | 0.037 | 0.099 | 0.01 | – | -0.036 |
| MAN2B2 (UniProt Q9Y2E5) | 0.051 | -0.014 | 0.055 | – | 0.094 | – | -0.044 | 0.004 | 0.017 | -0.147 |
| MED12 isoform 2 (UniProt Q93074) | -0.088 | -0.088 | 0.207 | – | 0.068 | -0.009 | 0.012 | 0.048 | 0.095 | -0.117 |
| LMBRD1 (UniProt Q9NUN5) | -0.003 | – | 0.111 | -0.14 | -0.037 | -0.137 | -0.083 | -0.031 | – | -0.61 (active) |

| Target | log2 fold change [1] | log2 fold change (crizotinib) | log2 fold change [2] | log2 fold change [3] | log2 fold change (duvelisib) | log2 fold change (gandotinib) | log2 fold change (tozasertib) | log2 fold change [4] | log2 fold change (doramapimod) | log2 fold change (ispinesib) |
| --- | --- | --- | --- | --- | --- | --- | --- | --- | --- | --- |
| MAP3K4 isoform 2 (UniProt Q9Y6R4) | 0.012 | -0.256 (active) | 0.042 | -0.017 | 0.02 | -0.054 | 0.026 | 0 | 0.02 | 0.021 |
| MED8 isoform 2 (UniProt Q96G25) | 0.021 | 0.037 | -0.049 | -0.077 | 0.029 | – | – | -0.079 | -0.031 | 0.012 |
| LSR (UniProt M0QZL9) | -0.03 | – | 0.118 | – | – | – | – | – | – | – |
| MAP3K20 isoform 2 (UniProt Q9NYL2) | 0.038 | -0.182 | 0.082 | – | – | – | -0.191 | – | 0.096 | – |
| MED22 (UniProt Q15528) | 0.013 | -0.082 | 0.027 | 0.027 | 0.158 | – | -0.036 | 0.049 | 0.027 | -0.098 |
| ILF3 (UniProt Q12906) | -0.152 | -0.201 | -0.284 | – | – | – | – | – | 0.026 | – |
| INTS5 (UniProt Q6P9B9) | 0.029 | -0.013 | 0.058 | – | 0.047 | – | 0.076 | 0.008 | 0.006 | 0.025 |
| LPGAT1 (UniProt Q92604) | -0.01 | -0.101 | 0.073 | 0.015 | -0.02 | – | -0.088 | 0.16 | -0.038 | -0.237 |
| LYN isoform 2 (UniProt P07948) | -0.791 (active) | -0.211 | -0.281 | -0.294 | – | – | – | – | 0.159 | – |
| METAP1D (UniProt Q6UB28) | -0.009 | -0.041 | 0.147 | -0.037 | 0.03 | – | -0.055 | 0.01 | -0.091 | -0.032 |
| LONP2 (UniProt Q86WA8) | -0.004 | 0.072 | 0.026 | 0.113 | -0.017 | 0.017 | 0.073 | -0.094 | 0.073 | 0.092 |
| KMT2C isoform 3 (UniProt Q8NEZ4) | 0.013 | – | 0.021 | 0.022 | 0.134 | -0.106 | 0.063 | -0.048 | – | -0.235 |
| LRFN1 (UniProt Q9P244) | 0.108 | -0.006 | -0.15 | -0.198 | 0.038 | – | -0.042 | 0.009 | -0.09 | 0.102 |
| ITM2B (UniProt Q9Y287) | 0.065 | -0.193 | -0.032 | 0.038 | -0.15 | – | 0.033 | -0.032 | 0.043 | 0.131 |
| KLHL18 (UniProt O94889) | 0.092 | – | 0.078 | -0.084 | 0.049 | -0.561 (active) | -0.108 | 0.02 | – | 0.028 |
| MASTL (UniProt Q96GX5) | -0.058 | 0.092 | 0.179 | 0.046 | -0.199 | – | – | -0.12 | -0.075 | 0.099 |
| MFN2 (UniProt O95140) | 0.028 | -0.109 | 0 | 0.022 | -0.048 | 0.028 | -0.013 | 0.041 | 0.039 | -0.208 |
| LNPEP (UniProt Q9UIQ6) | 0.028 | 0.015 | 0.023 | -0.053 | 0.053 | 0.028 | -0.023 | -0.008 | -0.013 | -0.039 |
| ILRUN (UniProt Q9H6K1) | -0.033 | 0.115 | 0.028 | -0.038 | 0.021 | – | -0.087 | 0.029 | 0.005 | 0.032 |
| MARCHF3 (UniProt Q86UD3) | 0.243 | – | 0.029 | – | – | – | – | – | – | – |
| MED7 (UniProt O43513) | -0.03 | 0.11 | -0.031 | -0.081 | -0.046 | – | 0.004 | 0.049 | -0.199 | 0.017 |
| IL10RB (UniProt Q08334) | 0.004 | 0.009 | -0.031 | – | 0.018 | -0.238 | -0.122 | 0.089 | -0.007 | – |
| MARK2 (UniProt E9PC69) | 0.068 | -0.323 | -0.049 | 0.15 | -0.181 | – | -0.263 | 0.12 | 0.119 | -0.232 |
